Shown are actives, neighbours in structure and some others; about 1.2% of the full set was active somewhere.
Yp Topo-I inh – inhibitors of Yersinia pestis topoisomerase I. 360,000 tested, 0.064% active. activity, % at 10 µM. Y. pestis Topo-I cleavage product accumulation, plate reader; in the data active = activity above about 50%, passing the limit was not always enough; inconclusive = no clear call, values can overlap the other calls
FadD28 FP inh – blocks FadD28 binding to the bisubstrate probe; fluorescence polarization; inhibition, % at 12.5 µM; 360,000 tested, 0.22% active; in the data active = inhibition above about 8.5%, passing the limit was not always enough; inconclusive = no clear call, values can overlap the other calls
TcdB GH inh – inhibitors of Clostridioides difficile toxin B glycohydrolase; P18177; TcdB glycohydrolase enzymatic assay, plate reader; inhibition, % at 9.99 µM; 350,000 tested, 0.24% active; in the data active = inhibition above about 10%
Target sequence (P18177 whole entry, looked up): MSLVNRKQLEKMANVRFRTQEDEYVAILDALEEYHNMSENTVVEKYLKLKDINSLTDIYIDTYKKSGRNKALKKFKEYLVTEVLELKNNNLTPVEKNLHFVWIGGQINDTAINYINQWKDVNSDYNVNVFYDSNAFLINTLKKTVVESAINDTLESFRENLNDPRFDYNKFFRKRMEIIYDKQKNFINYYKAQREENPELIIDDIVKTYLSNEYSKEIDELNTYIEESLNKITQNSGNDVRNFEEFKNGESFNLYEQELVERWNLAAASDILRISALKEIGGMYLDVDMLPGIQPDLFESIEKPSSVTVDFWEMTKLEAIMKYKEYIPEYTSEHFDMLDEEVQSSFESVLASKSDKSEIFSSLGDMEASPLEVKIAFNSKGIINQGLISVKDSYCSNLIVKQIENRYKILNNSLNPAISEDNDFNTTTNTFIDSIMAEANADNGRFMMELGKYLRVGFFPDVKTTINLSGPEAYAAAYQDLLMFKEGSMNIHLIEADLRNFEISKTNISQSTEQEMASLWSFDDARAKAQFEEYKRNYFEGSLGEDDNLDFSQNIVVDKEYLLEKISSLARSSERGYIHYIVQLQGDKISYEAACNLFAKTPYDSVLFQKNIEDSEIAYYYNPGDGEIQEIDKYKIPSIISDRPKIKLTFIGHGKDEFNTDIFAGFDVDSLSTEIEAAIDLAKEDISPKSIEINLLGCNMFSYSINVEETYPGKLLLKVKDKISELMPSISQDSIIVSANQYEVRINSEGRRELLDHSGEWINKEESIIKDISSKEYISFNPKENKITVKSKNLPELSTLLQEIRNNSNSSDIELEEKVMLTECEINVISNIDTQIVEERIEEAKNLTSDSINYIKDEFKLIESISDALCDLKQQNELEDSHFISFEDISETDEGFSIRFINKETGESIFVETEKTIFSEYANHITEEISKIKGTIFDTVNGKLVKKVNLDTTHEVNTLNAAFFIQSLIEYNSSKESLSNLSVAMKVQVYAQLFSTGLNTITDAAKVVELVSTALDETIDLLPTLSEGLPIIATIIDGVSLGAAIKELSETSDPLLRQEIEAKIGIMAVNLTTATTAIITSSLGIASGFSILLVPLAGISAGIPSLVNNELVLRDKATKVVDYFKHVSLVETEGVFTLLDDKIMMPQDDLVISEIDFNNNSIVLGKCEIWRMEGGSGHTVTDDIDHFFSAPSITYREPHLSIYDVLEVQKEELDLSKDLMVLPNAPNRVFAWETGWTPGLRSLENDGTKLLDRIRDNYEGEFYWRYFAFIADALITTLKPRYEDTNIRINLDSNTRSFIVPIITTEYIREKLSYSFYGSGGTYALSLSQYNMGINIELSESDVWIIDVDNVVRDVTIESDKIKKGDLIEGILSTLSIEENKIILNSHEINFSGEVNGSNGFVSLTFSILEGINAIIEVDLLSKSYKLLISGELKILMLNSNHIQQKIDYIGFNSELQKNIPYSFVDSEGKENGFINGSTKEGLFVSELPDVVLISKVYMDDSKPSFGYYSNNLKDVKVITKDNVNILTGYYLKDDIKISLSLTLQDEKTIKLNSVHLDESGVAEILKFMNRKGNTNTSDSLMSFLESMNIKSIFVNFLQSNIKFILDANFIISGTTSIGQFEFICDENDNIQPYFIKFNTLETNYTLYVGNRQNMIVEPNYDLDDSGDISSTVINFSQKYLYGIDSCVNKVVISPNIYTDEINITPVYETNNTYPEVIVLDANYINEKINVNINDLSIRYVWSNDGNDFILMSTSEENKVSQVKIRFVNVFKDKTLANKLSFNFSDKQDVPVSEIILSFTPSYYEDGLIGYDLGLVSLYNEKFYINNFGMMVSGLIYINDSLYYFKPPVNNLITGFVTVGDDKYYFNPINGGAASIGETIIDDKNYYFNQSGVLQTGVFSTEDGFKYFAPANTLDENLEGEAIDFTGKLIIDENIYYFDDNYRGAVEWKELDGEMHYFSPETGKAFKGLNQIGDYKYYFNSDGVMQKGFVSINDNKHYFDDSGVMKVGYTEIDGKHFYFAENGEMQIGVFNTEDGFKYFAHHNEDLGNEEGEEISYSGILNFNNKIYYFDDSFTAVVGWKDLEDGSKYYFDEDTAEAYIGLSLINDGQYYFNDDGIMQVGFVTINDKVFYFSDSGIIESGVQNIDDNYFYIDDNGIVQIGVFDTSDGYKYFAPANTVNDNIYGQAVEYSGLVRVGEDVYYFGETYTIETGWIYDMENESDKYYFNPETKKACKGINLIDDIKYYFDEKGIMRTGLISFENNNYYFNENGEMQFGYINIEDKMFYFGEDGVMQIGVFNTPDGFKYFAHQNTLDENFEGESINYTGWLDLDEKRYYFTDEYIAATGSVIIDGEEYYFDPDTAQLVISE
PrP 5UTR inh – suppresses PrP 5' UTR mRNA reporter expression. cell-based PrP 5' UTR mRNA reporter, plate reader. inhibition, % (concentration not given with the values). 340,000 tested, 0.35% active; in the data active = inhibition above about 52%; also: 0 = median of the neutral control wells
BioA inh – BioA (M. tuberculosis) enzyme inhibition; inhibition, % at 9.99 µM; 360,000 tested, 0.096% active; AID 602481; purified M. tuberculosis BioA enzyme, plate reader; in the data active = inhibition above about 40%; inconclusive = no clear call, values can overlap the other calls
PfHsp40 rescue – rescue of PfHsp40-mediated yeast toxicity; S. cerevisiae expressing PfHsp40, growth rescue, ATP luminescence; AID 504582; growth rescue, % at 12.5 µM; 340,000 tested, 0.68% active; in the data active = growth rescue above about 28%, passing the limit was not always enough; inconclusive = no clear call, values can overlap the other calls;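 also: yeast W303a lacking pdr1 and pdr3 grown in galactose medium; growth measured after three days at 30 °C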
PrP 5UTR single – prion 5' UTR mRNA inhibition, cherry-pick retest | shares compounds with PrP 5UTR inh | cell-based prion protein 5' UTR reporter, plate reader | inhibition, % at 2.5 µM | 1,100 tested, 48% active | AID 504592; in the data active = inhibition above about 54%; inconclusive = no clear call, values can overlap the other calls
Starred values were filed as active, the others as inactive; ? = inconclusive; . = no result given.

SMILES | Yp Topo-I inh | FadD28 FP inh | TcdB GH inh | PrP 5UTR inh | BioA inh | PfHsp40 rescue | PrP 5UTR single
CC(C)(O)/C=C/C(=O)C(C)(O)C1C(O)CC2(C)C3CC=C4C(C=C(O)C(=O)C4(C)C)C3(C)C(=O)CC12C (stereo not given) | -6 | -3 | 1 | 70* | . | -2 | 90*
O=C(C[C@@H]1CC[C@H]2[C@@H](COC[C@@H](O)CN2S(=O)(=O)c2ccc(F)cc2)O1)N[C@H]1CCN(Cc2ccccc2)C1 | . | . | 1 | . | -1 | . | .
CC(C)=CCc1c(O)c(CC=C(C)C)c2c(c1O)C(=O)CC(c1ccc(O)cc1)O2 (stereo not given) | -16 | -6 | 0 | -2 | -1 | 9 | .
CCOc1ccccc1N(CC(=O)Nc1cccnc1)S(C)(=O)=O | -6 | -3 | . | -20 | 11 | -1 | .
CCOC(=O)N1CCN(C(=O)C(CC)n2nc(C)c3sc4ccccc4c3c2=O)CC1 (stereo not given) | 8 | 1 | . | 81* | -2 | -2 | -9
CC1CN(C(=O)[C@@H]2CCCN2S(=O)(=O)c2ccc(Cl)cc2)CC(C)O1 (stereo not given in full) | 4 | 0 | -1 | 85* | . | 2 | -12
Cc1noc(C)c1NC(=O)Nc1ccc2c(c1)C(=O)N([C@@H](C)CO)C[C@H](C)[C@@H](CN(C)C(=O)Nc1c(C)noc1C)OCCCC[C@H](C)O2 | . | . | -1 | . | -1 | . | .
Cc1cc(C(=O)NN)c(C)o1 | 2 | 0 | -2 | -5 | . | 1 | .
COc1ccccc1NC(=S)N(Cc1ccccc1)Cc1cccs1 | 0 | -3 | 1 | 67* | 1 | 0 | -24
Cc1noc(C)c1NC(=O)Nc1cccc2c1O[C@@H](CN(C)S(=O)(=O)c1cn(C)cn1)[C@@H](C)CN([C@@H](C)CO)C2=O | . | . | -2 | . | -1 | . | .
NC(=O)c1cc2c3ccccc3ccn2c1-c1ccccc1 | 2 | -3 | -5 | 72* | -1 | 0 | 90*
CCC(C)(C)n1nnnc1C(c1cccs1)N1CCCCC1 (stereo not given) | -1 | -1 | 1 | 52* | 3 | -1 | -5
Cc1cc(C2=NNC(=NC3CC3)SC2)c(C)n1-c1ccccc1F | 1 | -3 | 1 | 94* | . | -2 | 96*
C[C@@H]1CN([C@@H](C)CO)C(=O)c2cc(C#CCN(C)C)cnc2O[C@@H]1CN(C)Cc1ccncc1 | . | . | 1 | . | -2 | . | .
CCCS(=O)(=O)N1CCCC(C(=O)NC2CCCC(C)C2C)C1 (stereo not given) | -3 | 2 | . | 86* | -1 | -1 | -13
CN(C)C(=O)[C@@H]1[C@@H](CO)[C@@H]2Cn3c(ccc(-c4ccccc4)c3=O)[C@H]1N2Cc1ccccn1 | . | . | . | . | 0 | . | .
COc1ccc(C(=O)NCc2nnc(SC)n2Cc2ccccc2)cc1 | -3 | -1 | 0 | 54* | . | 1 | 8
COc1ccc(OC)c(N/C(C)=C/C(=O)c2ccccc2)c1 | 13 | 0 | . | -94 | . | -1 | .
Clc1ccc(-c2cccs2)nn1 | -5 | -2 | 1 | -3 | . | 0 | .
CC(=O)O[C@H]1C(=O)[C@]2(C)[C@H]([C@H](OC(=O)c3ccccc3)[C@]3(O)C[C@H](OC(=O)[C@H](O)[C@@H](NC(=O)c4ccccc4)c4ccccc4)C(C)=C1C3(C)C)[C@]1(OC(C)=O)CO[C@@H]1C[C@@H]2O | 31 | -2 | 2 | 53* | -2 | 5 | 89*
Cc1nc(S(=O)(=O)NC2CCCCC2)c(C#N)c(C)c1Cl | -2 | -5 | . | -21 | 0 | -1 | .
CCOc1cc(/C=N/Nc2cccc(C(=O)O)c2)ccc1OC(=O)c1ccccc1 | 5 | 0 | -4 | 71* | . | 1 | ?
CCSc1nc(-c2ccccc2)nc(C(Cl)Cl)n1 | 22 | -4 | 1 | 63* | 0 | 0 | 79*
COc1cccc(-c2ccc([C@@H]3[C@@H](C#N)N(C(=O)Cc4ccccc4)[C@@H]3CO)cc2)c1 | . | . | 0 | . | 0 | . | .
C[C@H](CO)N1C[C@H](C)[C@@H](CN(C)C(=O)Nc2ccc3c(c2)OCO3)Oc2ccc(NS(C)(=O)=O)cc2C1=O | . | . | -13 | . | 1 | . | .
SMILES | Yp Topo-I inh | FadD28 FP inh | TcdB GH inh | PrP 5UTR inh | BioA inh | PfHsp40 rescue | PrP 5UTR single
CCc1ccc(-c2ccc(SCC(=O)NC3CCCC3)nn2)cc1 | -4 | -4 | -3 | . | -1 | . | .
CC(=O)Nc1ccc(Nc2cc(C)nc3c(-c4ccccc4)cnn23)cc1 | -2 | 3 | . | 60* | 1 | ? | -4
Cc1ccc(C2(SCC(N)C(=O)O)c3ccccc3-c3ccccc32)cc1 (stereo not given) | 5 | -2 | 3 | 89* | . | 0 | -9
CC(=O)OC(C)(C)/C=C/C(=O)[C@](C)(O)C1[C@H](O)C[C@@]2(C)C3CC=C4C(C[C@H](O)C(=O)C4(C)C)[C@]3(C)C(=O)C[C@]12C (stereo not given in full) | 6 | -2 | . | 84* | 1 | -1 | 90*
CN(C)C(=O)C[C@@H]1CC[C@H]2[C@@H](COC[C@H](O)CN2C(=O)C2CC2)O1 | . | . | -1 | . | -2 | . | .
CCc1ccc(NC(=O)c2cnn3ccccc23)cc1 | -2 | -2 | -1 | 51* | 0 | -3 | ?
O=C(NCc1ccccc1Cl)c1ccc[nH]1 | 2 | -1 | 2 | 77* | -1 | 1 | 23
COc1ccc(CNC(=O)C2CCN(S(=O)(=O)c3c(C)n[nH]c3C)CC2)cc1 | -5 | -2 | . | -18 | 1 | -1 | .
Cc1c(C(=O)OC2CCCC2)[nH]c2c1C(=O)CC(c1ccco1)C2 (stereo not given) | -4 | -3 | 1 | 61* | 0 | 2 | 73*
Nc1ccc2c(c1)C(=O)c1ccc(Cl)cc1-2 | -25 | -2 | 1 | -5 | -2 | 0 | .
O=C(N[C@H]1C=C[C@@H](CC(=O)N2CCc3ccccc3C2)O[C@@H]1CO)C1CCC1 | . | . | 0 | . | 0 | . | .
CCS(=O)(=O)NCC[C@@H]1CC[C@@H](NS(=O)(=O)c2cccc(Cl)c2)[C@H](CO)O1 | . | . | 0 | . | -2 | . | .
COc1ccc(C(=O)CSc2nc(-c3ccccn3)nc(C)c2Cl)cc1 | -4 | -2 | -2 | 2 | -1 | -3 | .
Cc1ccc(C2(c3ccccc3)NC(=O)N(CC(=O)NCc3ccccc3)C2=O)cc1C (stereo not given) | 22 | -4 | -3 | 80* | 10 | 0 | -4
Cc1ccc(NC(=S)N(CCN(C)C)Cc2cccs2)cc1 | -2 | -1 | -2 | -10 | . | -1 | .
CO[C@H]1CN(C)C(=O)c2cc(NC(C)=O)ccc2OC[C@@H](C)N(C(=O)C2CCCCC2)C[C@@H]1C | . | . | -1 | . | 0 | . | .
C[C@H](CO)N1C[C@H](C)[C@@H](CN(C)C(=O)Nc2ccccc2)Oc2c(NC(=O)c3ccncc3)cccc2C1=O | -4 | -1 | -2 | 62* | -1 | 1 | -25
Cc1nc2c(-c3ccc(F)cc3)cnn2c(N)c1-c1ccccc1 | -20 | -3 | -1 | 68* | 1 | 5 | 44

From PubChem BioAssay
